Screens from PubChem BioAssay.
The list is not random: actives were taken first. Their share in the collection is about 2.3%.
Rango-impB inh = qHTS Assay for Inhibitors of Rango (Ran-regulated importin-beta cargo) - Importin beta complex formation | Importin subunit beta-1 (Homo sapiens), Q14974 | 340,000 tested, 0.031% active | Potency, µM (titrated, usually from 92.2 µM), inactives show at the top dose inhibition of complex formation | Rango CFP/YFP FRET sensor + importin beta, 45 min | AID 540263, 2011; calls by dose curve;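 also: 0% = DMSO wells and 100% = buffer wells lacking importin beta; nearly all actives have a fitted effect of over 15% in size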
Target sequence (Q14974 whole entry, looked up): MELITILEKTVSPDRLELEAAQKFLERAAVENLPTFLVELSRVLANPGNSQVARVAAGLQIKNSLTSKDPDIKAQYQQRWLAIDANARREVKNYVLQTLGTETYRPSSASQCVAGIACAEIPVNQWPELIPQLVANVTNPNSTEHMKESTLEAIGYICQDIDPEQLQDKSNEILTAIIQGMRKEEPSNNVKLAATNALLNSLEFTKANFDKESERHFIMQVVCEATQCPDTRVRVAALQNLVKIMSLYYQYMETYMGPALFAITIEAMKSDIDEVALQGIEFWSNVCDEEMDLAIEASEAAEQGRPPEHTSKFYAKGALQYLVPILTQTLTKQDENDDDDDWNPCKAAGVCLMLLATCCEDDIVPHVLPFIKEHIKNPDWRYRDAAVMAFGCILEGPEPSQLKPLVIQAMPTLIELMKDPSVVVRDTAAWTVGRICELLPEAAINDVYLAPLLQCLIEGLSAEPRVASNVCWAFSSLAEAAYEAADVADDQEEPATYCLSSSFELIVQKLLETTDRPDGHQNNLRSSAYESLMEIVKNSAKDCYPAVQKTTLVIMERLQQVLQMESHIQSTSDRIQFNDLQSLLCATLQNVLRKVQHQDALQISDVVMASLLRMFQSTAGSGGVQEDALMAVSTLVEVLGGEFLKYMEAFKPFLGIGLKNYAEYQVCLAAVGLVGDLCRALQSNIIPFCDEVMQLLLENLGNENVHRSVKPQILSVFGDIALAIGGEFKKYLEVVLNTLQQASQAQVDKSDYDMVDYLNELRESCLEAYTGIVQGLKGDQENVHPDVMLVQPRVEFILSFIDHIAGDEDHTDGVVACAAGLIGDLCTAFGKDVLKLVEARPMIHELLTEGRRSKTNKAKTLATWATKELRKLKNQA
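Inhibition scored from the CFP 486 nm/YFP 530 nm FRET ratio 45 min after adding 0.125 microM importin beta to 50 nM Rango biosensor preincubated 5 min with compound (room temperature, PBS with DTT, Tween-20, BSA). No-importin wells as positive control.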
Nrf2 inh = Nrf2 qHTS screen for inhibitors; A549 ARE-Fluc reporter, luciferase luminescence, 18-24 h; Potency, µM (highest dose often 46 µM), without a hit: at the highest dose activity change, negative = inhibition, usual class: inhibitors; AID 504444, 2011; 360,000 tested, 2.1% active; also: % is scaled to controls: 0 for no effect and ±100 for the full control effect; nearly all actives have a fitted effect of over 60% in size
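Reporter: ARE-Fluc in A549. Exposure: 18-24 h, 37 °C, 5% CO2, 5% FBS OPTI-MEM. Readouts: fluorescent cytotoxicity (CellTiter-Fluor), then luminescent Nrf2 signal after BugLite.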
Nrf2 activator = qHTS of Nrf2 Activators; AREc32 ARE-luciferase reporter (MCF7-derived line), luminescence, 24 h; Potency, µM (series often up to 46.1 µM), for the others: at the highest dose activation, actives largely listed as activators; 410,000 tested, 0.31% active; AID 624171, 2012; also: % of control where 0% means no effect; nearly all actives have a fitted effect of over 65% in size
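Cells of the AREc32 ARE-luciferase line are plated in OPTI-MEM containing 5% FBS and left overnight at 37 deg C. Compounds are pinned in, incubation continues 24 hr, and firefly luciferase signal is then measured.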
Rango dissoc inh = qHTS Assay for Inhibitors of RanGTP induced Rango (Ran-regulated importin-beta cargo) - Importin beta complex dissociation; Snurportin-1 (Homo sapiens) + GTP-binding nuclear protein Ran (Homo sapiens) + Importin …; Potency, µM (top dose mostly 46.1 µM), for inactives: at the highest dose activity change, negative = inhibition; 340,000 tested, 0.071% active; Biochemical FRET Rango-importin beta, RanGTP-induced dissociation; calls by dose curve; also: % of control where 0% means no effect; nearly all actives have a fitted effect of over 45% in size
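Compounds sat 5 min at room temperature with 0.1 uM Rango biosensor plus 0.25 uM importin beta, then FRET pre-read. RanGTP-RCC1 (0.6 uM Ran, 2mM GTP, 0.2 uM RCC1) added for 45 min, and the CFP/YFP post-read measured blocked complex dissociation.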
A549 tox = Nrf2 qHTS screen for inhibitors: counterscreen for cytotoxicity; A549 ARE-Fluc cells, CellTiter-Fluor viability, 18-24 h; Potency, µM (doses to about 46 µM), for inactives: at the highest dose activity change, negative = cytotoxicity, hits mostly inhibitors; AID 504648, 2011; 390,000 tested, 0.16% active; also: % is scaled to controls: 0 for no effect and ±100 for the full control effect
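A549 ARE-Fluc cells in 5% FBS OPTI-MEM, 5000 cells/well, rested 2 h then exposed to compounds in concentration-response for 18-24 h at 37 °C. Viability by CellTiter-Fluor fluorescence (Ex 405/Em 525) after 30 min; luciferase luminescence (BugLite, 15 min, RT) read afterwards.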
* hit, by the source's call; [ ] = another dose, or the depositor's remark. Unless noted, calls follow the shape of the dose curve; as a rule, active = well fitted curve in the direction sought with a large enough effect; inconclusive = small, poorly fitted or top-dose-only effect, or another doubt; inactive = no such curve, though single readings can be large; an effect the other way counts as inactive or inconclusive. Potency is read from the fitted curve at half-maximal effect.

`COc1ccc(C(=O)/C=C/c2cc(OC)c(O)c(OC)c2)c(F)c1` gave Rango-impB inh inconclusive, Nrf2 inh -26.1%, Nrf2 activator 15.8µM*, Rango dissoc inh -0.7% and A549 tox -2.2%.
O=C(Cc1ccccc1)N(Cc1cccnc1)c1nc2c(F)cccc2s1 was read as Nrf2 activator 3.7% and A549 tox -13.9%.
`CCCCn1c(=NC(=O)c2c(-c3c(F)cccc3Cl)noc2C)c(C(=O)OCC)cc2c(=O)n3ccccc3nc21` gave Nrf2 inh -3.9%[9.27 µM], Nrf2 activator -0.2% and A549 tox 0.5%.
For O=[N+]([O-])c1ccc(N/N=C/c2sc(N3CCOCC3)nc2-c2ccccc2)c(S(=O)(=O)Nc2ccccc2Cl)c1 the results were Rango-impB inh inconclusive, Nrf2 inh 2.59µM*, Nrf2 activator 0.1%, Rango dissoc inh inconclusive and A549 tox 9.2µM*.
Screening O=[N+]([O-])c1cccc(-c2csc(N/N=C/c3cccc(O)c3)n2)c1 returned Rango-impB inh -4.2%, Nrf2 inh 18.4µM*, Nrf2 activator 24.5%, Rango dissoc inh 1.1% and A549 tox inconclusive.
Screening Cc1cc(C)c(-c2csc(NC(=O)C3=NN(c4ccccc4)C(=O)CC3)n2)c(C)c1 returned Rango-impB inh -0.2%, Nrf2 inh inconclusive, Nrf2 activator 7.3%, Rango dissoc inh 13.3% and A549 tox -12.3%.
O=C(c1ccccc1O)N(Cc1ccccc1)Cc1ccccc1 was read as Nrf2 inh 2.8% and A549 tox 4.1%.
Cc1cc2c(s1)c1cnn(Cc3ccc(SC(F)(F)F)cc3)c(=O)c1n2C was read as Nrf2 inh 5.3% and A549 tox -1.5%.
Screening COc1cccc(-c2nc(SCC(=O)NC3CCCC3)c(-c3ccc(C)cc3)[nH]2)c1 returned Nrf2 inh inconclusive, Nrf2 activator -1.7% and A549 tox inconclusive.
`CCCCOc1ccc(C2C(=O)N(C3CCCCC3)CC(=O)N2C2CCCCC2)cc1` (centres undefined) gave Nrf2 activator 0.3% and A549 tox -6.9%.
Cc1cc2c(s1)c1cnn(Cc3ccc4ccccc4c3)c(=O)c1n2C was read as Nrf2 inh 16.2% and A549 tox -2.6%.
`CC(C)(C)C(=O)N1CCN(c2ccc3c(c2)C2CC3CCN2C(=O)OCc2ccccc2)CC1` (centres undefined) gave Nrf2 activator 0.8%.
Screening Cc1cc2c(s1)c1cnn(Cc3ccc(Cl)c(Cl)c3)c(=O)c1n2C returned Nrf2 inh 12.9% and A549 tox -0.2%.
Screening Cc1ccc2nc(-c3ccc(N=Nc4cc(S(=O)(=O)O)c5ccccc5c4O)cc3)sc2c1S(=O)(=O)O returned Nrf2 inh 11.9% and A549 tox 13µM*.
Screening COCCn1c(N)c(C(=O)NCc2cccs2)c2nc3ccccc3nc21 returned Rango-impB inh inconclusive, Nrf2 inh 23.1µM*, Nrf2 activator 3.2%, Rango dissoc inh inconclusive and A549 tox 7.1%.
Screening COCc1nnc(NC(=O)c2ccc(S(=O)(=O)N3CCCc4ccccc43)cc2)o1 returned Rango-impB inh -2.0%, Nrf2 inh -85.7%, Nrf2 activator 0.3%, Rango dissoc inh -3.7% and A549 tox inconclusive.
`COCCN(Cc1ccc(OC)cc1)c1c(C)nc2ccc(C(=O)NCCc3c[nH]c4ccccc34)cn12` gave Nrf2 activator 0.8%.
Cc1nc2cc(NS(=O)(=O)c3c(C)c(C)cc(C)c3C)ccc2s1 was read as Rango-impB inh 3.2%, Nrf2 inh 11.2µM*, Nrf2 activator -0.2%, Rango dissoc inh -6.4% and A549 tox inconclusive.
For CC(=O)Nc1ccc(NC(=O)C/C(C)=N/NC(=O)COc2cc(C)c(Br)cc2Br)cc1 the results were Rango-impB inh 3.5%, Nrf2 inh -12.8%, Nrf2 activator -0.2%, Rango dissoc inh 12.2% and A549 tox 0.8%.
`CCn1c(=O)n(CC)c2cc(N3CCCC3)c(NC(=O)c3cc(Cl)ccc3OC)cc21` gave Rango-impB inh 0.8%, Nrf2 inh 20.6µM*, Nrf2 activator -0.2%, Rango dissoc inh -25.9% and A549 tox inconclusive.
`O=C1NC(=S)N/C1=C\c1ccc(N2CCOCC2)cc1` gave Rango-impB inh inconclusive, Nrf2 inh inconclusive, Nrf2 activator 0.7%, Rango dissoc inh 8.2µM* and A549 tox -7.5%.
Screening COc1cc(NC(=O)Cn2nc(-c3ccc(F)cc3)ccc2=O)ccc1-n1cnnn1 returned Rango-impB inh -1.6%, Nrf2 inh 25.9µM*, Nrf2 activator 2.3%, Rango dissoc inh -2.5% and A549 tox inconclusive.
Screening O=C(Nc1nc(-c2ccccc2)cs1)c1ccc2c(=O)n3c(nc2c1)CCCCC3 returned Rango-impB inh -0.4%, Nrf2 inh 5.8µM*, Nrf2 activator 0.6%, Rango dissoc inh 1.9% and A549 tox inconclusive.
COc1ccc(S(=O)(=O)N2CCCCC2)cc1NC(=O)[C@@H]1CCCN1C(=O)c1cccs1 was read as Rango-impB inh 2.0%, Nrf2 inh 6.6%, Nrf2 activator 0.2%, Rango dissoc inh 24.7% and A549 tox 2.3%.
For O=c1[nH]c(O)c(/C=C2\C=Nc3ccccc32)[nH]1 the results were Rango-impB inh -3.9%, Nrf2 inh inconclusive, Nrf2 activator 3.98µM*, Rango dissoc inh -20.9% and A549 tox inconclusive.
O=C1CCc2cc(S(=O)(=O)Nc3cccc(F)c3)ccc2N1 was read as Nrf2 inh inconclusive and A549 tox 0.3%.
Cc1csc(NC(=O)c2cc(-c3ccco3)nc3ccccc23)n1 was read as Rango-impB inh -5.3%, Nrf2 inh 10.3%, Nrf2 activator 3.98µM*, Rango dissoc inh -5.9% and A549 tox 3.3%.
